PubChem BioAssay (Tox21)
Results filed as inconclusive are left out. Activity calls are given as the source filed them. Unless noted, calls follow the shape of the dose curve; as a rule, active = well fitted curve in the direction sought with a large enough effect in the repeat runs; inconclusive = weak or mixed curves; inactive = no such curve, though single readings can be large; an effect the other way counts as inactive or inconclusive.

Tests used:
[1] = qHTS assay to identify aromatase inhibitors - cell viability counter screen (AID 743084);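 also: cells stimulated with testosterone during compound exposure; nearly all actives have a fitted effect of over 55% in size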
[2] = molecular target: Aryl hydrocarbon receptor (Homo sapiens) (UniProt P35869); experiment: qHTS assay to identify small molecule that activate the aryl hydrocarbon receptor (AhR) signaling pathway (AID 743085);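 also: HG2L7.5c1 human HepG2 liver cells with stably integrated DRE-driven firefly reporter; series mostly up to about 70 µM; nearly all actives have a fitted effect of over 15% in size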
Aryl hydrocarbon receptor (Homo sapiens), sequence (P35869 whole entry, looked up): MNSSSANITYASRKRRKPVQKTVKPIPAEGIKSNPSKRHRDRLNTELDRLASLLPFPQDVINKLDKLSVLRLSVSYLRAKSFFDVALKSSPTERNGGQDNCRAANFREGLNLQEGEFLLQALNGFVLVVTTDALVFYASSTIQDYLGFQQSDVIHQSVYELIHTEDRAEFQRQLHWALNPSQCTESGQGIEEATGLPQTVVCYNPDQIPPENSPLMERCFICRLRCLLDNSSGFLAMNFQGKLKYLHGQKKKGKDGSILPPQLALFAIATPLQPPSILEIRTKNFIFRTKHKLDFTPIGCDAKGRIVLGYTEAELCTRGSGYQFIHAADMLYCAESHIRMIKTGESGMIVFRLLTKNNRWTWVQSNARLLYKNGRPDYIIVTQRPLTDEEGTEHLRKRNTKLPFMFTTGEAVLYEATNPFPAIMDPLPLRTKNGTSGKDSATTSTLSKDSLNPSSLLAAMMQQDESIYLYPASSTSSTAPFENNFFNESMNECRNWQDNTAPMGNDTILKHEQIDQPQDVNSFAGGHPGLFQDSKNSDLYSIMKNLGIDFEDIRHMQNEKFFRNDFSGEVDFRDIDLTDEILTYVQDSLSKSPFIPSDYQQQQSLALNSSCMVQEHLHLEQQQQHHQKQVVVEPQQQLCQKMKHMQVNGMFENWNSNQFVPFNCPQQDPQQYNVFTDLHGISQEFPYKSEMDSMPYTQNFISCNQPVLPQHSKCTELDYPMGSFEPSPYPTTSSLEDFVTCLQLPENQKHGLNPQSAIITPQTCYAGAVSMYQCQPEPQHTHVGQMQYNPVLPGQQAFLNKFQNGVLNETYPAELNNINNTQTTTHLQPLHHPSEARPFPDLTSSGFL
Procedure, shortened: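 A multiplexed format paired cell viability (CellTiter-Fluor fluorescence) with AhR-dependent luciferase output (ONE-Glo luminescence) in the same wells of HepG2 DRE-luc cells after 24 h compound exposure at 37C.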

[3] = qHTS assay to identify small molecule that activate the aryl hydrocarbon receptor (AhR) signaling pathway - cell viability counter screen (AID 743086);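 also: HepG2 liver cells carrying the AhR DRE luciferase reporter; series mostly up to about 70 µM; nearly all actives have a fitted effect of over 45% in size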
Procedure, shortened: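 HepG2-AhR-luc (HG2L7.5c1) cells, 4000/well, treated 24 h at 37 C with compound; viability measured as CellTiter-Fluor fluorescence after 30 min in the same wells as the luciferase read.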

[4] = qHTS assay to identify small molecule antagonists of the peroxisome proliferator-activated receptor gamma (PPARg) signaling pathway - cell viability counter screen (AID 743194); settings: Potency: co-treated with 50 nM rosiglitazone; also: nearly all actives have a fitted effect of over 55% in size
Procedure, shortened: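 Cytotoxicity counter screen in PPARg-bla HEK293H cells, same wells as reporter assay. Compounds plus 50 nM rosiglitazone (final) for 17 h at 37 C, then viability read by CellTiter-Glo luminescence.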

[5] = qHTS assay for small molecule agonists of the antioxidant response element (ARE) signaling pathway - cell viability counter screen (AID 743203; calls by dose curve; also: nearly all actives have a fitted effect of over 55% in size)
Procedure, shortened: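 Following 16 hrs of compound treatment at 37C, HepG2 cells with an ARE-controlled beta-lactamase gene were lysed with CellTiter-Glo. Luminescence was read after 30 min at room temperature.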

[6] = qHTS assay for small molecule activators of the heat shock response signaling pathway - cell viability counter screen (AID 743209); also: nearly all actives have a fitted effect of over 50% in size
Procedure, shortened: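 Readout: CellTiter-Glo luminescence, 30 min at room temperature. System: HSE-bla HeLa cells, 1500/well, plated overnight. Treatment: compounds in DMSO, 5 h at 37 C.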

[7] = qHTS assay to identify small molecule agonists of the peroxisome proliferator-activated receptor delta (PPARd) signaling pathway - cell viability counter screen (AID 743211); also: nearly all actives have a fitted effect of over 55% in size
Procedure, shortened: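 Tox21 library compounds, delivered in DMSO, were incubated 17 h with PPARd-bla HEK293H cells; cytotoxicity was taken from CellTiter-Glo luminescence read 30 min after reagent addition.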

[8] = molecular target: Peroxisome proliferator-activated receptor delta (Homo sapiens) (UniProt Q03181); experiment: qHTS assay to identify small molecule agonists of the peroxisome proliferator-activated receptor delta (PPARd) signaling pathway (AID 743212; calls by dose curve)
Peroxisome proliferator-activated receptor delta (Homo sapiens), sequence (Q03181 whole entry, looked up): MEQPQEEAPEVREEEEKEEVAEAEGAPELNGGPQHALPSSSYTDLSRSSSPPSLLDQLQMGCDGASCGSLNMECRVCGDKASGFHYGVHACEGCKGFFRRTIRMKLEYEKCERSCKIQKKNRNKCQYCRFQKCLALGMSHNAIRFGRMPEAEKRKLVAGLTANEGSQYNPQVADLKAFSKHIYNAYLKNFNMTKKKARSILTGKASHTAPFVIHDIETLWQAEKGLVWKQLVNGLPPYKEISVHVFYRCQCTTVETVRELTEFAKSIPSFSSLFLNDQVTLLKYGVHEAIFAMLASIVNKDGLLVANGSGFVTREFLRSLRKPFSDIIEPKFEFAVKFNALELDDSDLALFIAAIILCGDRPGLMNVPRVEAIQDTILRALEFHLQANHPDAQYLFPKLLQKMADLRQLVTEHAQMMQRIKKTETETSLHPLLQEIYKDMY
Procedure, shortened: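 Quantitative high-throughput agonist screen in a HEK293H beta-lactamase reporter line under UAS control. Compounds in DMSO, at 37 C. Fluorescence read after 2 h with FRET substrate at room temperature.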

[9] = qHTS assay to identify small molecule antagonists of the peroxisome proliferator-activated receptor delta (PPARd) signaling pathway - cell viability counter screen (AID 743213); also: nearly all actives have a fitted effect of over 50% in size
Procedure, shortened: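 In this counter screen, HEK293H cells carrying a UAS-beta-lactamase reporter are co-treated with test compounds and 300 nM L165041 (final) for 17 h at 37 C; cell viability is quantified by CellTiter-Glo luminescence.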

[10] = molecular target: Peroxisome proliferator-activated receptor delta (Homo sapiens) (UniProt Q03181); experiment: qHTS assay to identify small molecule antagonists of the peroxisome proliferator-activated receptor delta (PPARd) signaling pathway (AID 743215; active = well fitted inhibition curve with a large enough effect in the signal ratio in the repeat runs, not every such curve was filed as active; the % refers to the signal ratio;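 also: cells stimulated with agonist L165041 at 300 nM final during compound exposure; series mostly up to about 62 µM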)
Procedure, shortened: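 HEK293H UAS-bla, PPARd; agonist L165041 300 nM final with cpd in DMSO; 37 C 17 h; FRET substrate, RT 2 h; fluorescence intensity.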

[11] = qHTS assay to identify small molecule agonists of the farnesoid-X-receptor (FXR) signaling pathway - cell viability counter screen (AID 743218); also: nearly all actives have a fitted effect of over 45% in size
Procedure, shortened: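 Parallel cytotoxicity test: compound-treated (16 h, 37 C) HEK 293T FXR-bla reporter cells were lysed with CellTiter-Glo and luminescence recorded.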

[12] = qHTS assay to identify small molecule antagonists of the farnesoid-X-receptor (FXR) signaling pathway - cell viability counter screen (AID 743221; active = well fitted cell-killing curve with a large enough effect in the repeat runs, not every such curve was filed as active; also: nearly all actives have a fitted effect of over 50% in size)
Procedure, shortened: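 Cytotoxicity is taken from ATP luminescence (CellTiter-Glo, 30 min, room temperature) in FXR-bla HEK 293T cells previously incubated 16 h at 37 C with compound and chenodeoxycholic acid at 50 uM final.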

[13] = qHTS assay for small molecule activators of the heat shock response signaling pathway (AID 743210; active = well fitted activation curve with a large enough effect in the signal ratio in the repeat runs, with a control signal flat, not every such curve was filed as active; the % refers to the signal ratio;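 also: HeLa cells with beta-lactamase reporter driven by heat shock elements; series mostly up to about 63 µM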)
Procedure, shortened: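 Quantitative high-throughput format using an engineered HeLa line in which heat shock response elements drive beta-lactamase; after 5 h with compound, cells received a B/G FRET substrate and fluorescence was read.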

[14] = molecular target: Bile acid receptor (Homo sapiens) (UniProt Q96RI1); experiment: qHTS assay to identify small molecule antagonists of the farnesoid-X-receptor (FXR) signaling pathway (AID 743217; active = well fitted inhibition curve with a large enough effect in the signal ratio in the repeat runs, not every such curve was filed as active; the % refers to the signal ratio)
Bile acid receptor (Homo sapiens), sequence (Q96RI1 whole entry, looked up): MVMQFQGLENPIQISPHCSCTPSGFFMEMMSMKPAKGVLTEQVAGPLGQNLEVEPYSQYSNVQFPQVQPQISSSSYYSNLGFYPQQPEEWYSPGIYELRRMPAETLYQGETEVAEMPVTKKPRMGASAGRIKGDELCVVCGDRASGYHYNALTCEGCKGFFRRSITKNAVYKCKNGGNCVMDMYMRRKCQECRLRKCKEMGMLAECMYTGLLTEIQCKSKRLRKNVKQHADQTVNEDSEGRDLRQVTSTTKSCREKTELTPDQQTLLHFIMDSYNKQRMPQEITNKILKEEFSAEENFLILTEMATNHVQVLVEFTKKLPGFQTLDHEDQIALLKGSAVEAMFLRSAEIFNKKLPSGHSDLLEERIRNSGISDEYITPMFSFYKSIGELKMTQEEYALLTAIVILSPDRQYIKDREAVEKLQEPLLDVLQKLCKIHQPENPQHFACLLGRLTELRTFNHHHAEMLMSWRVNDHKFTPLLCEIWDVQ
Procedure, shortened: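 GeneBLAzer FXR-UAS-bla HEK 293T, CDCA-stimulated (50 uM final). Compound treatment 16 h, 37 °C. Detection: beta-lactamase cleavage of B/G FRET substrate, fluorescence.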

[15] = molecular target: Bile acid receptor (Homo sapiens) (UniProt Q96RI1); experiment: qHTS assay to identify small molecule agonists of the farnesoid-X-receptor (FXR) signaling pathway (AID 743220; active = well fitted activation curve with a large enough effect in the signal ratio in the repeat runs, not every such curve was filed as active; the % refers to the signal ratio)
Procedure, shortened: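 Beta-lactamase reporter under UAS control in GeneBLAzer FXR HEK 293T cells (5000/well) measured with LiveBLAzer FRET substrate after 2 h at room temperature. Compound exposure lasted 16 h at 37C.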

[16] = qHTS assay for small molecule agonists of the antioxidant response element (ARE) signaling pathway (AID 743202; active = well fitted activation curve with a large enough effect in the signal ratio in the repeat runs, not every such curve was filed as active; the % refers to the signal ratio)
Procedure, shortened: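 Agonist mode reporter screen: HepG2 cells with ARE-controlled beta-lactamase are incubated with test compounds for 16 h at 37 C, and beta-lactamase activity is measured as fluorescence of cleaved B/G FRET substrate.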

[17] = molecular target: Vitamin D3 receptor (Homo sapiens) (UniProt P11473); experiment: qHTS assay to identify small molecule agonists of the vitamin D receptor (VDR) signaling pathway (AID 743222; calls by dose curve)
Vitamin D3 receptor (Homo sapiens), sequence (P11473 whole entry, looked up): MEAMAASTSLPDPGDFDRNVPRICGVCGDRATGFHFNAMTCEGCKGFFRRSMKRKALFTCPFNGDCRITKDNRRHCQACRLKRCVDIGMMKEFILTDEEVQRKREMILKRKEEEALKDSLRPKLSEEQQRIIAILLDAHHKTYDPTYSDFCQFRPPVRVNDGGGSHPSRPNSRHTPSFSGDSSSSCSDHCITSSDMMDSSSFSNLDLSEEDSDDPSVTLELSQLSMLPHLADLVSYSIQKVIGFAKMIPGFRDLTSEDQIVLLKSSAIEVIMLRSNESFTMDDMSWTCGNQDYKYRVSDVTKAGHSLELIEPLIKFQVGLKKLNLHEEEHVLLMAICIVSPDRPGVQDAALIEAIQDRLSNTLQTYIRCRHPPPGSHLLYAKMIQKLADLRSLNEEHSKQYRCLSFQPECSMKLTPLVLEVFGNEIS
Procedure, shortened: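 In VDR-bla cells, compound-induced beta-lactamase expression is quantified by FRET substrate fluorescence. Treatment lasts 16 h at 37C; substrate develops 2 h at room temperature.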

[18] = molecular target: Vitamin D3 receptor (Homo sapiens) (UniProt P11473); experiment: qHTS assay to identify small molecule antagonists of the vitamin D receptor (VDR) signaling pathway (AID 743223; active = well fitted inhibition curve with a large enough effect in the signal ratio in the repeat runs, not every such curve was filed as active; the % refers to the signal ratio)
Procedure, shortened: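 Quantitative HTS in VDR-bla reporter cells stimulated with 1alpha,25-dihydroxyvitamin D3, 3 nM final. Compound exposure 16 h, 37C, 5% CO2. Read-out: beta-lactamase FRET substrate fluorescence, 2 h RT.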

[19] = molecular target: Peroxisome proliferator-activated receptor gamma (Homo sapiens) (UniProt P37231); experiment: qHTS assay to identify small molecule agonists of the peroxisome proliferator-activated receptor gamma (PPARg) signaling pathway (AID 743094; active = well fitted activation curve with a large enough effect in the signal ratio in the repeat runs, not every such curve was filed as active; the % refers to the signal ratio)
Peroxisome proliferator-activated receptor gamma (Homo sapiens), sequence (P37231 whole entry, looked up): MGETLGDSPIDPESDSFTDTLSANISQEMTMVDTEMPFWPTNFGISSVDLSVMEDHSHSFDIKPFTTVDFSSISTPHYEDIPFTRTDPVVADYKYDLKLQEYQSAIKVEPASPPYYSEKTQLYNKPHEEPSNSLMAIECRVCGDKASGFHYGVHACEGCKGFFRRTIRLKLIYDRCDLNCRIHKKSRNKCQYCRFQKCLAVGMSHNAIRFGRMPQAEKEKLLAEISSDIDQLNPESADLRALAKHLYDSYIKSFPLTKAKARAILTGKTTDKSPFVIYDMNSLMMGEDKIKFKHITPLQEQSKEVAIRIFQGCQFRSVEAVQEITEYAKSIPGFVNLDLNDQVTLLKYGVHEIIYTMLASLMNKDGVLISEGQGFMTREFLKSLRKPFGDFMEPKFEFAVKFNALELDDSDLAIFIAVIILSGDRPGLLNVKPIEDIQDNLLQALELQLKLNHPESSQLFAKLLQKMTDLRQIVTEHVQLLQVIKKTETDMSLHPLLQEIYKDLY
Procedure, shortened: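 Compounds dissolved in DMSO were added to PPARg UAS-bla HEK293H cells for 17 h at 37C, and reporter expression was quantified by fluorescence intensity after 1 h with LiveBLAzer B/G FRET substrate.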

[20] = molecular target: Peroxisome proliferator-activated receptor gamma (Homo sapiens) (UniProt P37231); experiment: qHTS assay to identify small molecule antagonists of the peroxisome proliferator-activated receptor gamma (PPARg) signaling pathway (AID 743191; calls by dose curve; also: series mostly up to about 63 µM; nearly all actives have a fitted effect of over 30% in size)
Procedure, shortened: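 GeneBLAzer PPARg UAS-bla HEK293H cells, 5 h post-plating, exposed to compounds 17 h at 37C. LiveBLAzer B/G FRET substrate added for 1 h at room temperature; beta-lactamase reporter read by fluorescence intensity.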

Measured: Potency

COC(=O)C1(O)c2ccccc2-c2ccccc21
not listed: [13] | [14] | [15] | [16] | [17] | [18] | [19] | [20]
inactive: all other assays above

CC(Oc1cc(Cl)c(Cl)cc1Cl)C(=O)O (configuration not stated)
not listed: [8] | [9] | [16] | [17] | [18] | [19] | [20]
inactive: all other assays above

C=CC(C)(CCC=C(C)C)OC(=O)c1ccccc1N (configuration not stated)
not listed: [8] | [10] | [14] | [15] | [19] | [20]
inactive: all other assays above

C=CCc1ccccc1O
not listed: [8] | [13] | [16] | [19] | [20]
inactive: all other assays above

CC(Oc1cccc(Cl)c1)C(=O)O (configuration not stated)
not listed: [3] | [11] | [12] | [13]
inactive: all other assays above

Clc1ccc(Cl)c(Cl)c1
not listed: [8] | [10] | [13] | [14] | [15] | [16] | [19] | [20]
inactive: all other assays above

CCC(C)Cl (configuration not stated)
not listed: [2] | [8] | [10] | [14] | [15] | [17]
inactive: all other assays above

CC(C)(C)c1ccc(CCOc2ncnc3ccccc23)cc1
not listed: [8] | [10] | [19] | [20]
inactive: all other assays above
